Rows were chosen to be rich in hits. Some 21% of all compounds tested hit in one or more screens of this group.
Shiga inhibitor = A qHTS for Small Molecule Inhibitors of Shiga Toxin. 290,000 compounds, 9.2% hits. AID 2315, 2010. Vero cells, Shiga toxin protein synthesis inhibition reporter. inhibition, % at 38.7 µM; in the data active = inhibition mostly above about 28%, no sharp cut-off; inactive = mostly below about 43%; also: 0% is about no effect
Cycloheximide cs = Cycloheximide Counterscreen for Small Molecule Inhibitors of Shiga Toxin; 300,000 compounds, 12% hits; cell reporter, cycloheximide protein synthesis inhibition counterscreen; max response, %; in the data active = max response mostly above about 13%, no sharp cut-off; inactive = mostly below about 14%; also: read at 38.3 µM for the half of the compounds with a filed dose; 0% is about no effect
NS1 inh = qHTS Assay for Inhibitors of Influenza NS1 Protein Function; 270,000 compounds, 0.4% hits; Potency, µM (doses to about 46.1 µM), for the others: at the highest dose activity, positive = more growth; also: potency is read from the fitted curve at half-maximal effect; actives are rising curves; nearly all actives have a fitted effect of over 50% in size
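S. cerevisiae expressing influenza A NS1, grown in glucose, washed, then diluted 1:100 into pH 6.0 -URA galactose medium with 23 nl compound. Growth recovery read as OD600; NS1-free strain serves as control.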
Pf growth 96h = Primary qHTS for delayed death inhibitors of the malarial parasite plastid, 96 hour incubation | P. falciparum luciferase reporter growth, 96 h | Potency, µM (highest dose often 28.7 µM), without a hit: top-dose activity change, negative = inhibition, hits mostly inhibitors | 320,000 compounds, 6.9% hits; active = well fitted inhibition curve with a large enough effect; inconclusive = small, poorly fitted or top-dose-only effect, or another doubt; inactive = no such curve, though single readings can be large or run the other way; also: potency is read from the fitted curve at half-maximal effect; % is scaled to controls: 0 for no effect and ±100 for the full control effect
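Cell-based qHTS: luciferase-tagged P. falciparum in erythrocytes (2% hematocrit, 0.05% parasitemia final) incubated with compounds for 96 hours, 37 C, 5% CO2; luciferase detection reagent then added and luminescence measured.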
SARS PLP yeast = qHTS of Yeast-based Assay for SARS-CoV PLP; S. cerevisiae expressing SARS-CoV PLpro, growth rescue; Potency, µM (series often up to 32.9 µM), without a hit: at the top dose activity, positive = growth rescue, usual class: activators; 330,000 compounds, 0.19% hits; also: potency is read from the fitted curve at half-maximal effect; 0% is about no effect; nearly all actives have a fitted effect of over 55% in size
Pf growth 48h = Primary qHTS for delayed death inhibitors of the malarial parasite plastid, 48 hour incubation; P. falciparum luciferase growth in erythrocytes, 48 h; Potency, µM (series often up to 28.7 µM), for inactives: at the highest dose activity change, negative = inhibition, most hits filed as inhibitors; 310,000 compounds, 5.9% hits; active = well fitted inhibition curve with a large enough effect; inconclusive = small, poorly fitted or top-dose-only effect, or another doubt; inactive = no such curve, though single readings can be large or run the other way; also: potency is read from the fitted curve at half-maximal effect; % is scaled to controls: 0 for no effect and ±100 for the full control effect
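Compounds are pin-transferred into medium, infected erythrocytes (2% hematocrit, 0.1% parasitemia final) are added, and plates sit one parasite generation at 37 C in 5% CO2. Detection reagent is then added and luminescence measured.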
Starred values were filed as active, the others as inactive; u = inconclusive; x = no result shown; + = active, no number; [ ] = remark or other dose. Unless noted, calls follow the shape of the full dose curve.

SMILES | Shiga inhibitor | Cycloheximide cs | NS1 inh | Pf growth 96h | SARS PLP yeast | Pf growth 48h
CN(C)C(=O)CCSc1nnc(-c2ccco2)o1 | 26.8 | 14.3 | x | 3.2% | -0.7% | 39.6%
COc1ccc(CCNC(=O)CSc2nc3ccsc3c(=O)n2CC2CCC(C(=O)O)CC2)cc1OC (stereo not drawn) | 0.5 | -2.3 | 12.0% | u | u | -9.7%
Cc1ccc(NC(=O)NCc2c(C)nn(C)c2C)cc1Cl | 74.8* | 26.2* | -7.1% | u | -5.5% | 225.5%
CC(C(=O)Nc1nccs1)N1C(=O)c2ccccc2S1(=O)=O (stereo not drawn) | x | x | x | 3.9% | 0.7% | 2.8%
COc1ccccc1C1=NNC(=NCc2ccccc2)SC1 | 33.0* | 31.4* | x | 50.0% | -5.8% | -28.2%
COc1ccc(C)cc1NC(=O)CN1CCCN(S(=O)(=O)c2ccc(Br)cc2)CC1 | -18.3 | -5.7 | -21.0% | 1.1% | -19.3% | -25.3%
COc1ccc(OC)c(CN2CCN(C(=O)c3cc(S(=O)(=O)Nc4ccccc4OC)ccc3C)CC2)c1 | -11.1 | -2.0 | -21.6% | 3.29µM* | 0.2% | u
CC(=O)Nc1cc(C(=O)NCCN2CCN(Cc3ccccc3)CC2)ccc1Sc1ccc(C)cc1 | -0.9 | 6.6 | x | -9.8% | -0.8% | u
O=S(=O)(NCC(c1ccc2c(c1)OCO2)N1CCN(c2ccccc2)CC1)c1ccccc1 (stereo not drawn) | x | x | x | u | -2.1% | 7.38µM*
Cc1nnc(SCC(=O)N(C)C2CCCCC2)n1C | x | x | x | 6.9% | 4.6% | 7.1%
Cc1ccnc(Nc2nc3ccccc3o2)n1 | -0.4 | 6.5 | 7.5% | u | -11.2% | -17.1%
COc1cc(OC)c2ccc(=O)oc2c1C(CCN1CCCC1)c1ccc2c(c1)OCO2 (stereo not drawn) | -11.6 | -7.2 | 3.7% | u | 6.5% | u
COc1ccc(-n2c3c(cc(C(=O)N4CCN(CCO)CC4)c2=O)C(=O)CC(C)(C)C3)cc1 | -12.8 | -3.0 | 1.1% | 10.4µM* | -2.6% | -2.7%
COc1ccc(CNc2nc(NCc3ccc(OC)cc3)n(C(=O)c3ccccc3[N+](=O)[O-])n2)cc1 | 75.2* | 25.9* | u | u | -5.3% | u
COc1cccc(/C=C2\SC(=S)N(CCCC(=O)N3CCCCC3CCO)C2=O)c1 (stereo not drawn) | 1.1 | 0.8 | -34.1% | 3.7µM* | -4.5% | u
COCCNC(=O)C(=O)Nc1cc2c3c(c1)C(C)C(=O)N3CCC2 (stereo not drawn) | 16.5 | -5.1 | 5.1% | 104.4% | 0.4% | 34.0%
O=C(C1CCCN(Cc2cccnc2)C1)N1CCCCC1 (stereo not drawn) | -13.4 | 21.7* | -3.1% | u | 7.2% | -4.7%
FC(F)(F)c1ccccc1CN1CCCC(N2CCN(c3ccccc3)CC2)C1 (stereo not drawn) | x | 2.5 | 9.5% | -28.7% | 2.5% | -3.1%
CCCCCCCOc1ccc(-c2ccc(C#N)cn2)cc1 | 2.4 | -2.8 | -0.6% | 6.57µM* | -1.5% | 8.8%
CCOc1ccc(-c2n[nH]c(=S)c3ccccc23)cc1 | -4.9 | -3.8 | 3.8% | 1.65µM* | 1.9% | u
Cc1nn(CCCC(=O)Nc2nccs2)c(C)c1[N+](=O)[O-] | 17.3 | -1.1 | x | u | 0.4% | 0.2%
O=C(CCS(=O)(=O)c1cccc2nonc12)Nc1ccc(Br)cc1 | 18.0 | 1.5 | 13.1% | 14.2% | 3.6% | 17.0%
NS(=O)(=O)c1ccc(NC(=O)/C=C/c2cn(-c3ccccc3)nc2-c2cccc(Cl)c2)cc1 | 0.8 | -3.3 | u | -10.5% | 0.5% | 10.4µM*
CN(C(=O)c1ccc(NC(=O)Cc2ccc([N+](=O)[O-])cc2)cc1)C1CC1 | x | x | x | x | -9.1% | x
CC(=O)Nc1ccc(C(=O)N/N=C/c2ccccc2OC(=O)c2ccc(Cl)cc2)cc1 | -8.6 | 23.3 | 9.9% | 103.5% | -9.2% | u
SMILES | Shiga inhibitor | Cycloheximide cs | NS1 inh | Pf growth 96h | SARS PLP yeast | Pf growth 48h
c1nc(NCCc2cnc[nH]2)c2[nH]cnc2n1 | x | x | -0.4% | x | x | x
C=CCSc1nc2ccccc2n1S(=O)(=O)c1ccc(C)cc1 | 18.9 | 20.6* | -7.6% | 28.7% | -20.2% | 20.0%
CN(CCc1ccccn1)C(=O)CCC1CCCN(C(=O)c2cscn2)C1 (stereo not drawn) | -2.5 | 1.1 | 4.2% | 34.5% | 0.0% | 0.4%
CC1CCCN(C(=O)Nc2ccc(Br)cc2Cl)C1 (stereo not drawn) | 96.2* | 44.7* | -11.6% | 49.4% | 0.9% | 62.7%
CCCCC(=O)Nc1cc(C(=O)NCCc2ccccc2)ccc1Cl | 17.2 | 17.7* | -8.9% | 85.9% | -2.1% | 88.3%
COc1ccc(S(=O)(=O)NCc2ccc(C(=O)N3CCc4ccccc4C3)cc2)cc1 | -3.2 | -3.6 | -9.6% | 6.57µM* | 6.5% | u
CN(C)S(=O)(=O)c1cccc(NC(=O)CN2C(=O)NC(Cc3c[nH]c4ccccc34)C2=O)c1 (stereo not drawn) | -12.7 | 17.1 | -1.9% | -28.7% | 1.1% | -5.0%
c1ccc(COc2ccc(OCCCCN3CCCCC3)cc2)cc1 | 69.9* | 55.2* | -10.7% | u | -8.2% | x
CCOC(=O)C1CCCN(c2c(Nc3ccc(C)c(C)c3)c(=O)c2=O)C1 (stereo not drawn) | -8.1 | -2.3 | -0.7% | -16.5% | 5.1% | 8.28µM*
COc1cc(C(C)C)c2c(c1)S(=O)(=O)N(COc1cc(=O)n3cccc(OCCN4CCCCC4)c3n1)C2=O | -17.0 | -8.6 | x | x | x | x
N#Cc1ccccc1NC(=O)COC(=O)/C=C/c1cn(-c2ccccc2)nc1-c1ccc(Cl)cc1 | 16.2 | 4.3 | -3.1% | 7.7% | -1.2% | 2.0%
COc1ccc(/C=N/NC(=O)c2ccncc2)cc1Cn1nc([N+](=O)[O-])c(Br)c1C | -5.7 | -1.0 | x | 4.15µM* | 1.5% | u
O=[N+]([O-])c1ccc2nc(-c3ccc(Cl)cc3)n(OCc3ccccc3)c2c1 | 96.4* | 35.4* | -79.5% | 104.1% | -0.2% | 104.5%
Cc1ccc(S(=O)(=O)N2CCOCC2)cc1C(=O)OCC(=O)N1CCCC1=O | x | x | x | x | -6.5% | x
N/C(=N\OC(=O)Cc1ccccc1)c1cccc(Br)c1 | 47.6* | 10.7 | -5.9% | 8.4% | -1.2% | 36.2%
Nc1c(C(=O)c2ccco2)oc2ccccc12 | 24.3* | 20.8* | x | -5.7% | -0.7% | 2.5%
COc1ccc(NC(=O)COc2ccccc2)cc1NC(=O)c1ccco1 | -3.2 | 0.5 | -28.1% | 205.9% | 3.0% | 29.8%
COc1ccccc1NS(=O)(=O)c1cc(NC(=O)c2sccc2C)ccc1N1CCOCC1 | -1.3 | -5.0 | -17.3% | 11.7µM* | 2.2% | u
CCc1nc(NCCN2CCOCC2)c2oc3ccccc3c2n1 | 13.3 | -0.2 | -12.2% | u | 0.9% | x

Screening data as filed in PubChem BioAssay.
